# Screening results: PubChem, National Center for Advancing Translational Sciences (NCATS)
# Shown are actives, neighbours in structure and some others; about 12% of the full set was active somewhere.
# BAZ2B inh = qHTS Assay for Inhibitors of BAZ2B; Potency, µM (series often up to 114 µM), without a hit: top-dose activity change, negative = inhibition, usual class: inhibitors; AID 504333, 2011; Bromodomain adjacent to zinc finger domain protein 2B (Homo sapiens), Q9UIF8; hit rate 4.4% among 360,000; AlphaScreen BAZ2B-H3K14Ac peptide displacement; note: % is set by controls: 0 for no effect and ±100 for the full control effect; nearly all actives have a fitted effect of over 60% in size
#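 Multi-concentration screen (max 110 uM) measuring displacement of acetylated histone H3 peptide from BAZ2B by AlphaScreen, using 50 nM protein, 50 nM peptide and 10 ug/mL streptavidin donor plus Ni-chelate acceptor beads.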
# G9a inh = qHTS Assay for Inhibitors of Histone Lysine Methyltransferase G9a. G9a H3K9 monomethylation, AlphaScreen, 2 h. Potency, µM (doses to about 102 µM), for the others: at the highest dose activity, negative = inhibition, usual class: inhibitors. hit rate 8.8% among 350,000. Histone-lysine N-methyltransferase EHMT2 (Homo sapiens), Q96KQ7; note: % is set by controls: 0 for no effect and ±100 for the full control effect; nearly all actives have a fitted effect of over 75% in size
#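 Compounds were preincubated with 20 nM G9a for 15 min, after which biotinylated H3K9 peptide (500 nM) and SAM (20 uM) started a 2 h room-temperature reaction. Monomethylated product was quantified by antibody-based AlphaScreen chemiluminescence.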
# JMJD2A Tudor = qHTS Assay for Inhibitors of JMJD2A-Tudor Domain | AlphaScreen JMJD2A-Tudor / H3K4me3 peptide binding | hit rate 4.4% among 390,000 | Lysine-specific demethylase 4A (Homo sapiens), O75164 | Potency, µM (doses to about 114 µM), without a hit: top-dose activity change, negative = inhibition, hits mostly inhibitors; note: % is set by controls: 0 for no effect and ±100 for the full control effect; nearly all actives have a fitted effect of over 50% in size
# PLK1 PBD inh = qHTS for Inhibitors of PLK1-PDB (polo-like kinase 1 - polo-box domain): Primary Screen. hit rate 2.8% among 360,000. Serine/threonine-protein kinase PLK1 (Homo sapiens), P53350. Potency, µM, without a hit: max response, negative = inhibition, most hits filed as inhibitors. Plk1 PBD binding of FITC phosphopeptide, fluorescence polarization; note: series mostly up to about 57 µM; % is set by controls: 0 for no effect and ±100 for the full control effect; nearly all actives have a fitted effect of over 65% in size
# Sfp inh = qHTS Assay for Inhibitors of Bacillus subtilis Sfp phosphopantetheinyl transferase (PPTase); 4'-phosphopantetheinyl transferase ffp (Bacillus subtilis), Q9F4F7; Biochemical Sfp PPTase activity, qHTS; Potency, µM, for inactives: largest response in the series, negative = inhibition, usual class: inhibitors; hit rate 3.5% among 310,000; AID 1490, 2009;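 note: the enzyme is Sfp with the accession as filed and its product quenches rhodamine fluorescence; 0% = enzyme reaction without inhibitor and -100% = no enzyme wells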
#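 Sfp 15 nM + cpd, 15 min RT; start w/ rhodamine-CoA 5 uM, BHQ-2-YbbR 12.5 uM (final); 50 mM Hepes pH 7.6, 10 mM MgCl2, 0.01% NP-40, 0.01% BSA; read 525/598 nm at 0 and 30 min.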
# HP1b chromo inh = HTS for Inhibitors of HP1-beta Chromodomain Interactions with Methylated Histone Tails; Potency, µM (series often up to 114 µM), for inactives: at the top dose activity change, negative = inhibition, usual class: inhibitors; Chromobox protein homolog 1 (Homo sapiens), P83916; AlphaScreen HP1-beta / biotin-H3K9me3 peptide binding; AID 540317, 2011; hit rate 0.56% among 390,000; note: nearly all actives have a fitted effect of over 70% in size
#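 Compound inhibition of the preformed complex between 50 nM HP1-beta and 50 nM biotinylated H3K9me3 peptide was read by AlphaScreen. Buffer was PBS pH 7.4 with 0.01% Tween-20. Incubations ran 30 min at room temperature, with 10 ug/mL donor/acceptor beads.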
# An asterisk follows results filed as active; ? = inconclusive; nt = no result given; ! = a repeat was not active; [ ] = dose if it differs, or a comment. Calls come from the whole dose curve; as a rule, active = well fitted curve in the direction sought with a large enough effect; inconclusive = small, poorly fitted or top-dose-only effect, or another doubt; inactive = no such curve, though single readings can be large; an effect the other way counts as inactive or inconclusive. Potency is the fitted concentration of half-maximal effect.
SMILES,BAZ2B inh,G9a inh,JMJD2A Tudor,PLK1 PBD inh,Sfp inh,HP1b chromo inh
CCC(C)NC(=O)C1CCC(CNS(=O)(=O)c2cccc3nsnc23)CC1 (stereo not given),-2.6%,44.0%,-22.9%,-10.7%,7.5%,70.2%
O=C(CSc1cn[nH]n1)Nc1ccccc1C(F)(F)F,-0.5%,25.1µM*,7.4%,-19.1%,-18.3%,38.9%
COC(=O)c1ccc(C(NC(=O)OCc2ccccc2)/C(I)=C/[C@@H](C)C(=O)Nc2ccccc2)cc1 (stereo not given in full),nt,nt,nt,nt,23.2%,nt
COc1ccc(C(=O)/C=C/c2ccc(OC)cc2OC)c(O)c1,?,?,17.8µM*,-10.9%,?,-19.5%
Clc1ccc(-c2nc3ncccn3c2Nc2ccc3c(c2)OCCO3)cc1,-36.0%,-20.4%[59 µM],-2.7%,-4.1%,8.9%,4.5%
Cc1cc2c(cc1S(=O)(=O)N1CCCCC1)OCC(=O)N2,79.4µM*!,-6.4%,-17.4%,-10.5%,8.1%,?
Cc1[nH]c2ccccc2c1C(O)CN1CCN(c2cccc(C(F)(F)F)c2)CC1 (stereo not given),39.8µM*,56.2µM*,56.2µM*,-8.6%,-18.7%,?
NC(=O)N(N)c1nc(N2CCCC2)nc(N2CCCC2)n1,5.6%,-4.8%[12.7 µM],-9.8%,-5.6%,nt,28.6%
O=C(c1cnc(N2CCCCC2)c2ccccc12)N1CCN(c2ccc(Cl)cc2)CC1,-21.2%,5.2%[59 µM],-14.5%,nt,nt,8.6%[57 µM]
O=C(c1ccc(-c2ccccc2Cl)o1)N1CCN(c2ccccc2O)CC1,?,17.8µM*,?,-6.7%,nt,-17.0%
Cc1ccc(C)c(NC(=O)c2ncn[nH]2)c1,?,-5.6%,-17.9%,0.2%,-11.9%,5.0%
O=C(NCCCN1CCCC(O)C1)c1cc(COc2ccc(F)cc2F)on1 (stereo not given),-5.8%,16.1%,-17.1%,-12.3%,12.1%,14.3%
CCCOc1ccc(C(=O)N(Cc2ccc(N(C)C)cc2)CC2CCCO2)cc1 (stereo not given),39.8µM*,11.2µM*,39.8µM*,nt,nt,?
CN1CCN(C(c2cccc(C(F)(F)F)c2)c2nnnn2C(C)(C)C)CC1 (stereo not given),14.0%,?,0.6%,-7.3%,2.6%,10.2%
Cc1ccc(-c2cnn(-c3ccccc3)c2N)cc1,0.1%,3.7%,-23.5%,3.1%,13.8%,20.6%
O=C(O)CSc1ccnc2cc(Cl)ccc12,-3.9%,56.2µM*,-11.4%,1.6%,56.2µM*,19.0%
CC(C)(O)C(=O)NNC(=S)NCc1ccco1,?,-30.2%,-3.6%,-4.1%,9.1%,46.9%
C=C(C)C(=O)N1CC2(CC(c3cccc(NC(=O)/C=C\C)c3)=NO2)C[C@H]1C(N)=O (stereo not given in full),8.4%,14.3%[59 µM],5.6%,2.0%,18.2%,39.6%
C#CCOCCOCCOCCNc1nc(N2CCN(C(=O)[C@H]([C@@H](C)CC)n3cc([C@@H](N)Cc4ccc(O)cc4)nn3)CC2)nc(N2CCN(C(=O)[C@H](Cc3ccc(O)cc3)n3cc([C@@H](N)C(C)CC)nn3)CC2)n1 (stereo not given in full),79.4µM*,?,22.4µM*,-1.0%,0.4%,7.6%
O=C(CN1CCCc2ccccc21)NCc1ccccc1Cl,-38.7%,44.7µM*,-35.8%,-3.9%,-0.1%,1.0%
CCN(CC)CCN=c1c(C)nc(C#N)c(N)n1O,nt,nt,nt,-5.1%,nt,nt
COc1ccc(C(=O)N(Cc2cccs2)Cc2cccs2)c(O)c1,nt,nt,-27.9%,nt,nt,nt
O=c1[nH]c(S)nc2sc3c(c12)CCCC3,?,1µM*,25.1µM*,?,44.7µM*,0.5%
NS(=O)(=O)c1ccc(NC(=S)N2CCN(Cc3ccc(Cl)c(Cl)c3)CC2)cc1,-38.4%,?,?,-12.2%,21.3%,17.5%
OCCN1CCN(C(=S)c2ccc(Br)cc2)CC1,-2.0%,22.4µM*,-9.7%,6.7µM*,31.6µM*,0.2%
SMILES,BAZ2B inh,G9a inh,JMJD2A Tudor,PLK1 PBD inh,Sfp inh,HP1b chromo inh
FC(F)(F)c1cccc(NC(=S)Nc2ccc(Cl)c(Cl)c2)c1,7.2%,nt,3.5%,-4.1%,-18.7%,31.2%
Cc1cc2c(cc1S(=O)(=O)N1CCC(C)CC1)OCC(=O)N2,?,?,-30.3%,nt,nt,-12.8%
O=C(NCC1CCCO1)c1ccc(Cl)c(S(=O)(=O)N2CCCCC2)c1 (stereo not given),-0.2%,20.8%,-9.7%,-6.7%,10.9%,14.2%
Cc1ccc(C2=NOC3(CC(=O)N(c4ccc(C)cc4)C3=O)C2)cc1 (stereo not given),-3.1%,nt,3.2%,-3.1%,5.9%,28.6%
O=C(CC1CC2CCC1C2)Nc1nc(-c2ccccn2)cs1 (stereo not given),44.7µM*,20µM*,-22.8%,?,35.5µM*,8.3%
O=C(NC1(C(F)(F)F)N=C2SCCN2C1=O)C1CCCCC1 (stereo not given),1.2%,9.3%[59 µM],-2.0%,-6.1%,63.1µM*,68.0%
Cc1ccc(C)c(CSc2nc3ccncc3n2CC(=O)Nc2ccc(N(C)C)cc2)c1,?,5.01µM*,?,nt,nt,-9.4%
COc1ccc(CNC(=O)Cn2nc3c(cc2=O)CCCC3)cc1,2.5%,7.3%[59 µM],6.1%,nt,nt,19.7%[57 µM]
COc1ccccc1-c1cn(-c2ccccc2)c(=S)[nH]1,-28.3%,12.4%,-33.7%,-27.3%,?,30.4%
O=c1[nH]c2cc3c(cc2cc1CN(Cc1cccnc1)C(=S)NCc1ccco1)OCCO3,-33.5%,39.8µM*,-31.9%,-11.8%,5.01µM*,-24.1%
Cc1ccc(S(=O)(=O)N(Cc2ccccc2)c2ccccc2C(=O)NCc2ccco2)cc1,?,50.1µM*,?,-24.2%,-10.9%,8.6%
O=[N+]([O-])/C(C(Cl)=C(Cl)Cl)=C(\Nc1ccc(F)cc1)n1cncn1,28.2µM*,8.91µM*,nt,nt,-18.7%,nt
CCOc1ccc(N/C(=C(/C(Cl)=C(Cl)Cl)[N+](=O)[O-])n2cncn2)cc1,8.91µM*,25.1µM*,nt,nt,-29.0%,nt
Cc1ccc(N=C2NC(=O)/C(=C\c3cccs3)S2)cc1C,11.9%,2.82µM*,?,-18.8%,2.0%,7.9%
O=C(/C=C/c1ccc2c(c1)OCCCO2)c1ccc2ccccc2c1O,10µM*,11.2µM*,28.2µM*,-2.2%,39.8µM*,25.1µM*
CSc1ccc(S(=O)(=O)N2CCC(C(=O)Nc3ccc(NC(C)=O)cc3)CC2)cc1,1.0%,39.8µM*,-15.8%,-10.9%,-2.2%,12.0%
COc1ccccc1CNC(=O)C1CCCN(S(=O)(=O)c2ccc3c(c2)CCCN3C(C)=O)C1 (stereo not given),-2.4%,-2.1%[59 µM],-10.6%,nt,nt,9.1%[57 µM]
O=C(NCc1ccc(Cl)cc1)Nc1ccc(F)cc1,0.6%,-3.4%,-15.4%,-8.1%,9.3%,24.4%
CC(C)CC(=O)Nc1c(C(=O)N2CCN(c3ccccc3)CC2)oc2ccccc12,-33.8%,14.1µM*,-32.1%,nt,nt,24.9%
